Screening data as filed in PubChem.
DT40 TDP1 CPT: DT40-hTDP1 cell growth loss with CPT. 12% of 420,000 active. AID 686979. chicken DT40 Tdp1-/-;hTDP1 cells + 20 nM CPT, ATP luminescence, 48 h. Potency, µM (doses to about 46.2 µM), without a hit: at the top dose activity change, negative = growth inhibition, most hits filed as inhibitors; note: potency is the fitted concentration of half-maximal effect; nearly all actives have a fitted effect of over 55% in size
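Chicken DT40 Tdp1-/- cells complemented with human TDP1, 400 cells/well, exposed to compounds plus 20 nM camptothecin for at least 48 h at 37 C; viability read as ATP content by CellTiter-Glo luminescence.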
IL1B secr inh: inhibitors of inflammasome signaling (IL-1 beta secretion); THP-1 LPS/ATP IL-1B secretion, AlphaLISA, 16 h; active compounds read low; activity change, % at 57.5 µM; 4.7% of 360,000 active; AID 743279; in the data active = activity change below about -50%; inconclusive = mostly about -30% to -49%
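THP-1 cells pretreated 1 hr with compounds (up to 57.5 uM final), then stimulated with LPS (250 ng/mL final) plus ATP (1.25 mM final); secreted IL-1B measured by AlphaLISA after 16 hr, decreased signal indicating inhibition.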
12-LOX inh: inhibitors of human 12S-lipoxygenase ALOX12. P18054. purified 12hLO, xylenol orange hydroperoxide absorbance. Potency, µM (series often up to 108 µM), for inactives: top-dose activity change, negative = inhibition, usual class: inhibitors. 1.1% of 580,000 active; note: potency is the fitted concentration of half-maximal effect
Target sequence (P18054 whole entry, looked up): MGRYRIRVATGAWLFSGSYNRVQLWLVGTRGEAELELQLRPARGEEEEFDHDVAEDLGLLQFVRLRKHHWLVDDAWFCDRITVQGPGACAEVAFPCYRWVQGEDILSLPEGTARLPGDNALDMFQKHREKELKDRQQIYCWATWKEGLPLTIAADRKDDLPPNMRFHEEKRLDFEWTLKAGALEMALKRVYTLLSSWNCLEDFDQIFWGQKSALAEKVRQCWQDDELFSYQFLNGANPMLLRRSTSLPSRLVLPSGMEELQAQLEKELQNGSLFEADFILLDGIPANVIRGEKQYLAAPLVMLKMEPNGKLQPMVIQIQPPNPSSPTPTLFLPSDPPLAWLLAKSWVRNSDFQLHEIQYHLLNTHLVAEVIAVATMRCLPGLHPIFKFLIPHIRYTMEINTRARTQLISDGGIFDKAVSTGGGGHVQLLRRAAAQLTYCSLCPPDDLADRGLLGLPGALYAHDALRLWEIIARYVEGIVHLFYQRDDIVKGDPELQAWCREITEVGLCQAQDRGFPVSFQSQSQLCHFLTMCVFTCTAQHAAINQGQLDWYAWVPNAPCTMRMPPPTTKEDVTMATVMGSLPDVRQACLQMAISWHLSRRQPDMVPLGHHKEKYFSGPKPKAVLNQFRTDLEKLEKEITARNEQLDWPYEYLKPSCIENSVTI
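Purified human 12hLO (150 nM final) in 25 mM Hepes, 0.01% Triton X-100, pH 7.0 was preincubated 15 min at room temperature with compound. Then 40 uM arachidonic acid was added, 30 min. Hydroperoxide was read by Fe-XO absorbance ratio 573/405 nm.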
DT40 TDP1 no CPT: qHTS for Inhibitors of human tyrosyl-DNA phosphodiesterase 1 (TDP1): qHTS in cells in absence of CPT | DT40 Tdp1-/- hTDP1 cells, no CPT, ATP luminescence, 48 h | Potency, µM (highest dose often 46.2 µM), for inactives: top-dose activity change, negative = growth inhibition, usual class: inhibitors | 15% of 420,000 active | AID 686978, 2013; note: potency is the fitted concentration of half-maximal effect; nearly all actives have a fitted effect of over 55% in size
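Stably hTDP1-transfected Tdp1-null chicken DT40 cells were treated with library compounds minus camptothecin and grown for at least 48 hr at 37 °C, after which cellular ATP was quantified by luminescence.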
HT1080-NT tox: kills 2HG-producing HT-1080-NT fibrosarcoma cells; HT-1080-NT fibrosarcoma viability, CellTiter-Glo ATP luminescence, 48 h; Potency, µM (top dose mostly 46.1 µM), for inactives: top-dose activity, negative = less viability, actives largely listed as cytotoxic; 1.6% of 360,000 active;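 note: NT is the 2HG producing partner of a matched IDH1 knockdown line; potency is the fitted concentration of half-maximal effect; 0% = DMSO-treated cells and -100% = media-only wells without cells; nearly all actives have a fitted effect of over 55% in size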
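HT-1080-NT fibrosarcoma cells (2HG-overproducing), 750 cells/well in RPMI with 5% FBS, dosed after 2 h and incubated 48 h at 37C. CellTiter-Glo luminescence normalized to DMSO and no-cell wells; concentration-response curves fitted and classed.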
HT1080 IDH1KD tx: kills HT-1080 cells with IDH1 knockdown; 2% of 360,000 active; Potency, µM (series often up to 46.1 µM), inactives show at the highest dose activity, negative = toxicity, actives largely listed as cytotoxic; HT-1080 IDH1 knockdown viability, ATP luminescence, 48 h;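 note: potency is the fitted concentration of half-maximal effect; 0% = DMSO wells and -100% = cell-free medium wells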
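Using the IDH1-knockdown HT-1080 line run in the same batch and compound series as the NT line, viability after 48 h at 37 °C was determined by CellTiter-Glo luminescence and expressed as % activity.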
* hit, by the source's call; ? = inconclusive; / = no result given; [ ] = remark or other dose. This is one part of a sample in which hits are shown more often than they occur. Unless noted, calls come from the whole dose curve; as a rule, active = well fitted curve in the direction sought with a large enough effect; inconclusive = small, poorly fitted or top-dose-only effect, or another doubt; inactive = no such curve, though single readings can be large; an effect the other way counts as inactive or inconclusive. Unless noted, % is set by controls: 0 for no effect and ±100 for the full control effect.

SMILES	DT40 TDP1 CPT	IL1B secr inh	12-LOX inh	DT40 TDP1 no CPT	HT1080-NT tox	HT1080 IDH1KD tx
O=C(Nc1cccc(-c2ccc(N3CCCCC3)nn2)c1)c1ccco1	?	-9	?	13µM*	0%	-15%
O=C(Nc1cc(-c2ccc(Cl)cc2)no1)c1ccc(F)cc1	-10%	/	-20%	-6%	/	/
COCCN1Cc2cccc(C(=O)Nc3ccc(C)cc3)c2C1=O	-28%	-68*	2%	?	6%	-5%
CC(C)CC1C(=O)N(Cc2cn(CCC3OCCO3)nn2)CCS(=O)(=O)N1Cc1ccc(-c2ccncc2)cc1 (configuration not stated)	?	-10	-6%	23µM*	2%	19%
CCOC(=O)c1c(C)[nH]c(CCC(=O)NCc2ccccc2Cl)c1C	?	/	-17%	21µM*	/	/
CC(C)(C)c1ccc(-c2cc(C[C@H]3CNCC[C@H]3CC(=O)NCc3cccnc3)no2)cc1	/	/	28µM*	/	/	/
CCn1nnc2cc(C(=O)Nc3cc(C)ccc3C)ccc21	?	/	-1%	?	/	/
O=S(=O)(c1ccc(C(F)(F)F)cc1)N1CCC(C2CCNC2)CC1 (configuration not stated)	/	/	56%	/	/	/
COCCn1c(SCC(=O)Nc2cccc(OC)c2)nc2c(oc3ccccc32)c1=O	5.8µM*	-5	-16%	7.3µM*	-14%	1%
Cc1ccc2c(c1)c1nnc(SCC(=O)Nc3ccc(N(C)C)cc3)nc1n2CC(=O)O	0%	5	6%	5%	1%	3%
CC(=O)Nc1ccc(NC(=O)COC(=O)/C(=C/c2ccccc2)n2nnnc2C)cc1	12µM*	-76*	-23%	13µM*	?	?
COc1ccc(-c2cc(C(=O)NCc3ccc(F)cc3)c3c(-c4ccc(F)cc4)[nH]nc3n2)cc1OC	16µM*	/	1%	18µM*	/	/
CCN(CCCNC(=O)CSc1cc(=O)n(CC)c2ccccc12)c1ccccc1	?	/	-7%	?	/	/
CCOC(=O)NC(NC(=S)Nc1ccccc1OC)C(Cl)(Cl)Cl (configuration not stated)	-10%	0	-17%	-23%	-3%	-2%
CC1(C)OC2OC(C(=O)Oc3ccc(Br)cc3)C3OC(C)(C)OC3C2O1 (configuration not stated)	/	/	-54%	/	/	/
C=CCN=c1scc(C)n1/N=C/c1ccc(O)c(O)c1	16µM*	44	?	7.3µM*	-14%	-21%
COc1ccc(C(C(=O)NC2CCCC2)N(C(=O)c2snc(-c3ccc(F)cc3)c2N)c2ccc(F)cc2)cc1 (configuration not stated)	9.2µM*	47	-2%	15µM*	?	?
Cc1nc(S(=O)(=O)N2CCC(C(=O)N3CCN(c4ccccc4)CC3)CC2)cn1C	/	/	-6%	/	/	/
Cc1ccc([N+](=O)[O-])cc1S(=O)(=O)N(C)N=Cc1cnc2ccc(Br)cn12	/	/	8.6µM*	/	/	/
O=C(NC12CC3CC(CC(C3)C1)C2)C1CC(=O)N(c2ccc(Br)cc2)C1 (configuration not stated)	13µM*	5	/	23µM*	3%	7%
CCC(=O)[C@@H](C)[C@@H](OC(C)=O)[C@H](C)C[C@@H](C)[C@H]1OC(=O)C[C@@]2(O)CC=C(C)C(O2)C(C)=CCCC[C@H](O[C@H]2C[C@@H](OC(N)=O)[C@H](OC(C)=O)[C@@H](C)O2)C=C[C@H](C)C[C@H]1C	?	18	0%	2.9µM*	-5%	1%
Cc1nc2c(OCc3ccc(C(F)(F)F)cc3)cccn2c1N(C)CC1CC1	?	-19	-24%	23µM*	6.5µM*	?
COC1CCN(C(=O)c2cnc3c(c2)N([S+](=O)([O-])c2cccnc2)CCC3)CC1	/	/	48%[176 µM]	/	/	/
CC1=C(C(=O)N(C)C)C(c2ccc(Cl)cc2)N2C(CC(=O)NCc3ccccc3)=CSC2=N1 (configuration not stated)	/	/	12%	/	/	/
Cc1ccc(Cn2c(C3CCN(C(=O)c4ccc(F)c(Cl)c4)CC3)n[nH]c2=O)cc1	/	/	36%	/	/	/
SMILES	DT40 TDP1 CPT	IL1B secr inh	12-LOX inh	DT40 TDP1 no CPT	HT1080-NT tox	HT1080 IDH1KD tx
Cc1cccc2cc(CN(CCN(C)C)C(=S)Nc3ccccc3)c(=O)[nH]c12	-30%	-15	1%	?	-13%	-20%
CCCSc1nc(C)cc(C)c1S(=O)(=O)c1ccccc1C	16µM*	3	0%	7.3µM*	-7%	-11%
CCC(CC)NC(=O)CC1CCCN(c2cn[nH]c(=O)c2)C1 (configuration not stated)	/	/	22%	/	/	/
CCOC(=O)c1cnc2ccccc2c1N1CCN(CC(=O)N(C)C)CC1	/	/	23%	/	/	/
CCNC(=O)N1CCC(c2noc(-c3ccccn3)n2)C1 (configuration not stated)	/	/	18%	/	/	/
Cc1cccc(-n2c(-c3ccco3)nc3c(cnn3-c3ccccc3C)c2=O)c1	21µM*	/	?	?	/	/
Cc1ccc(OCC(=O)N2CCc3ccccc3C2)c([N+](=O)[O-])n1	3%	-17	-14%	14%	15%	17%
CC(C)Oc1cccc(NC(=O)C2(C)CCN2C(=O)C(C)C)c1 (configuration not stated)	-26%	6	7%	-16%	11%	1%
Cc1ccc(C(=O)Nc2ccc(C(=O)O)cc2)cc1C	/	/	-23%	/	/	/
CSc1nc(NCc2ccccc2)c2c3c(sc2n1)CN(C)CC3	23µM*	?	0%	23µM*	?	?
O=C(c1ccc(Cl)nc1)N1CCc2nc(-c3ccccc3)nc(-c3ccc(Cl)cc3)c2C1	/	/	20%	/	/	/
COCCn1c2c(c(=O)n1-c1ccccc1)CCN(C(=O)Cc1ccc3c(c1)OCO3)C2	/	/	13%[176 µM]	/	/	/
CC(=O)Nc1cc(-c2ccc(CO)cc2)cn2c(-c3cccc(C(F)(F)F)c3)cnc12	18µM*	-27	?	23µM*	-29%	?
C(=N\Nc1nc2ccccc2[nH]1)/c1ccccc1	?	-95*	9%	?	-1%	6%
CN(c1ccccc1)S(=O)(=O)c1ccc(C(=O)Nc2nnc(C3CC3)o2)cc1	2%	-6	9%	7%	-10%	0%
CCCCNC(=O)COC(=O)c1c2c(nc3ccccc13)/C(=C/c1cccs1)CC2	23µM*	-27	-17%	?	-22%	?
O=C(CC(c1ccccc1)c1cccc(Cl)c1)NC1CCC(O)CC1 (configuration not stated)	/	/	5%	/	/	/
O=C(OCc1nnc(-c2ccccc2)o1)c1ccc(S(=O)(=O)NCc2ccco2)cc1	?	0	-33%	23µM*	13%	0%
CC(C)c1cc(Cn2c3ccccc3c(=O)n2C(C)Cn2cc(-c3ccc(C(C)(C)C)cc3)nn2)on1 (configuration not stated)	?	-29	-6%	15µM*	?	?
NC(=O)CSc1nc2scc(-c3ccc(Cl)cc3)c2c(=O)n1Cc1ccccc1	9.2µM*	55	-8%	8.2µM*	-25%	-10%
COc1ccc(NC(=O)C2(C)CCN2Cc2ccc(OC)c3ccccc23)cc1OC (configuration not stated)	?	-26	-23%	23µM*	?	23µM*
COc1ccc(CCNC(=O)c2c(O)nc3c(C)cccn3c2=O)cc1OC	23µM*	/	-17%	?	/	/
